Experimental data taken from PubChem BioAssay (NCI).
Compounds without any hit were thinned out: in the full panel of roughly 83,000, 20% have a hit.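 In brief: 96-well plates, 48 h treatment, single concentration, percent growth endpoint.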 Activity calls are given as the source filed them. Rule for the calls: active = growth percent below 10; inactive = the rest.

Legend:
Test in all cases: NCI-60 one-dose screen, 48 h (100 = growth as untreated, 0 = no growth, -100 = all killed)
Details in all cases: 10 µM unless noted
[1] = system: NCI-H23 lung
[2] = system: NCI-H226 lung
[3] = system: NCI-H322M lung
[4] = system: HOP-62 NSCLC
[5] = system: NCI-H460 lung
[6] = system: HOP-92 NSCLC
[7] = system: NCI-H522 lung
[8] = system: A549/ATCC NSCLC
[9] = system: 786-0 renal
[10] = system: COLO 205 colon
[11] = system: DU-145 prostate
[12] = system: K-562 leukemia
[13] = system: MALME-3M melanoma
[14] = system: MDA-MB-231 breast
[15] = system: RXF 393 renal
[16] = system: SF-268 CNS
[17] = system: SF-295 CNS
[18] = system: UACC-257 melanoma
[19] = system: M14 melanoma

Measured: growth

O=C1CC(c2nc3ccccc3[nH]2)CN1C1CCCCC1 (stereo not drawn)
inactive: [1] 89.8% | [2] 95.4% | [3] 103% | [4] 94.9% | [5] 109% | [6] 91.3% | [7] 89.3% | [8] 104% | [9] 110% | [10] 102% | [11] 110% | [12] 102% | [13] 103% | [14] 102% | [15] 111% | [16] 101% | [17] 97.3% | [18] 101% | [19] 104%

CC[n+]1ccc2c(c1)C(=O)c1nccc3c1c-2nc1ccccc13
inactive: [12] 20%
active: [1] -27.9% | [2] -67.1% | [3] -16.3% | [4] -27.6% | [5] -82.1% | [6] -11.9% | [7] -38% | [8] -4.31% | [9] -14.4% | [10] -23.8% | [11] -10.9% | [13] -85.5% | [14] -8.92% | [15] -2.9% | [16] -16.4% | [17] -27.6% | [18] -8.02% | [19] -16.3%

Nc1ccc2c(c1)C(=O)NC2=O
inactive: [1] 91.7% | [2] 96.2% | [3] 108% | [4] 93.1% | [5] 103% | [6] 151% | [7] 99.3% | [8] 105% | [9] 110% | [10] 106% | [11] 110% | [12] 100% | [13] 90.5% | [14] 101% | [15] 115% | [16] 92.5% | [17] 101% | [18] 98.6% | [19] 99.4%

CCN(CC)CCCCNc1ccc(NCCCCN(CC)CC)c2c1C(=O)c1ccccc1C2=O
active: [12] 1.87% | [19] -36.6%
inactive: [1] 77.5% | [2] 113% | [3] 110% | [4] 101% | [5] 57.4% | [6] 55.5% | [7] 96.6% | [8] 56.6% | [9] 82% | [10] 76.1% | [11] 94.1% | [13] 132% | [14] 80.5% | [15] 74.9% | [16] 101% | [17] 110% | [18] 97.9%

O=C(NCc1cccc(C(F)(F)F)c1)[C@H](CCC(=O)N1CCN(C2CCCCC2)CC1)N1C(=O)[C@@H](N2C(=O)OC[C@@H]2c2ccccc2)[C@H]1/C(Cl)=C/c1ccccc1
inactive: [1] 68.4% | [2] 73.2% | [3] 36.4% | [4] 55.6% | [5] 47.8% | [6] 32.6% | [7] 33.7% | [8] 37.7% | [9] 49.9% | [10] 40.7% | [11] 60.7% | [12] 31.5% | [13] 47.8% | [14] 33.1% | [15] 52.2% | [16] 31% | [17] 46.5% | [18] 24.9% | [19] 37.9%

Cn1cc(-c2csc(-c3cn(C)c4ncccc34)n2)c2ccccc21
active: [7] -18.8% | [10] -7.52% | [17] 9.79%
inactive: [1] 41.8% | [2] 74.8% | [3] 45.1% | [4] 33.8% | [5] 11.7% | [6] 66.1% | [8] 23.8% | [9] 60% | [11] 28% | [12] 14.8% | [13] 48.3% | [14] 52.2% | [15] 19.9% | [16] 50.6% | [18] 61.1% | [19] 12.2%

CS(CCCCN=C=S)=NC(=O)c1c(F)c(F)c(F)c(F)c1F (stereo not drawn)
inactive: [1] 80.6% | [2] 99.6% | [3] 85.6% | [4] 109% | [5] 65.5% | [6] 80.8% | [7] 20.6% | [8] 79.6% | [9] 94.3% | [10] 61.4% | [11] 41.4% | [12] 22.5% | [13] 44.8% | [14] 67.9% | [15] 41.9% | [16] 86.8% | [17] 102% | [18] 61.5% | [19] 62.8%

Cn1cc(-c2nc(-c3c[nH]c4ccccc34)cs2)c2cccnc21
inactive: [1] 49.6% | [2] 65.9% | [3] 58.9% | [4] 33.3% | [5] 16.8% | [6] 30.4% | [8] 34.2% | [9] 64.9% | [11] 31.6% | [12] 18% | [13] 54.7% | [14] 30.6% | [15] 27.9% | [16] 52.4% | [17] 11.5% | [18] 61.5% | [19] 19.6%
active: [7] -3.47% | [10] -2.81%

COC(=O)[C@@H]1CC[C@]2(C)[C@H](CC[C@@H]3O[C@@]32C)[C@@]1(C)CC(=O)c1ccoc1
inactive: [1] 98.5% | [2] 91.8% | [3] 102% | [4] 95.1% | [5] 101% | [6] 93.3% | [7] 80.4% | [8] 83.3% | [9] 107% | [10] 113% | [11] 112% | [12] 100% | [13] 97.7% | [14] 88.3% | [15] 111% | [16] 103% | [17] 104% | [18] 88.4% | [19] 108%

CCOC(=O)c1ccc2c(c1)nc(/C=C/c1ccc(Cl)cc1)n2-c1cc(C(C)(C)C)[nH]n1
inactive: [1] 77.6% | [2] 44.5% | [3] 48.7% | [4] 43.1% | [5] 59% | [6] 48.2% | [7] 52.2% | [8] 32.8% | [9] 42.7% | [10] 62.5% | [11] 74.1% | [12] 19.1% | [13] 61.2% | [14] 52.5% | [15] 21.3% | [16] 54.6% | [17] 56.2% | [18] 67% | [19] 83.4%

N#Cc1c2c(nc3n[nH]c(N)c13)CCCC2
inactive: [1] 99.6% | [2] 110% | [3] 128% | [4] 100% | [5] 108% | [6] 79% | [7] 104% | [8] 108% | [9] 106% | [10] 148% | [11] 121% | [12] 97.7% | [13] 115% | [14] 106% | [15] 92.9% | [16] 101% | [17] 101% | [18] 101% | [19] 104%

CCCCCCCCCC(=O)Oc1ccc(/C(=C(/C)c2ccccc2)c2ccc(OCCN3CCCC3)cc2)cc1
active: [4] -1.82% | [5] -7.47% | [6] -19% | [7] -26.3% | [9] -58.6% | [10] -57.1% | [12] -12.4% | [13] -62% | [14] -5.4% | [15] -32.4% | [17] -75.1% | [18] -51.9% | [19] -57.8%
inactive: [1] 26.8% | [2] 65.7% | [3] 32.8% | [8] 11.3% | [11] 55.9% | [16] 38.7%

CCOC(=O)c1c2c(n3ccc(NC(=O)CCN(CC)CC)cc13)C(=O)c1ncccc1C2=O
active: [1] 0.0285% | [5] -20.4% | [7] 6.16%
inactive: [2] 75.1% | [3] 73.4% | [4] 31.4% | [6] 82.1% | [8] 36.2% | [9] 50.1% | [10] 54.1% | [11] 66.5% | [12] 49.7% | [13] 76.9% | [14] 42.4% | [15] 67.2% | [16] 41.9% | [17] 38% | [18] 57.3% | [19] 49.7%

ClC1=C2NC=NC2n2c(nnc2-c2ccc(Cl)cc2)N1 (stereo not drawn)
inactive: [1] 107% | [2] 96.2% | [3] 110% | [4] 98.7% | [5] 106% | [6] 109% | [7] 73.2% | [8] 81.4% | [9] 97.2% | [10] 89.8% | [11] 112% | [12] 91.1% | [13] 129% | [14] 95.6% | [15] 101% | [16] 111% | [17] 97.8% | [18] 101% | [19] 102%

CCN(C(=O)CN1CCN(c2cc3c(cc2F)c(=O)c(C(=O)O)cn3CC)CC1)c1nc(-c2ccccc2)cs1
active: [1] 9.94% | [5] 5.71% | [6] -31.8% | [7] -15.4% | [8] 4.66% | [10] -51.9% | [13] -5.46% | [14] 6.19% | [15] 4.13% | [17] -17.5% | [18] -9.83%
inactive: [2] 18.2% | [3] 17.7% | [4] 15.5% | [9] 14.3% | [11] 23.3% | [12] 12.3% | [16] 22.7% | [19] 18.3%

COc1ccccc1N1CCN(CCn2c(=O)c3c(c4ccccc4n3C)n(C)c2=O)CC1
inactive: [1] 103% | [2] 82.9% | [3] 101% | [4] 107% | [5] 96.7% | [6] 92.1% | [7] 45.2% | [8] 71.5% | [9] 111% | [10] 100% | [11] 107% | [12] 100% | [13] 110% | [14] 90.4% | [15] 101% | [16] 96.2% | [17] 97.8% | [18] 90.6% | [19] 98.8%

O=C(CN1CCOCC1)Nc1ccc(Cn2nnc3c2C(=O)c2nnn(Cc4ccc(NC(=O)CN5CCOCC5)cc4)c2C3=O)cc1
active: [1] -21.1% | [2] -27.4% | [3] -3.02% | [4] -38.6% | [5] 5.66% | [6] -36.9% | [7] -43% | [8] -11.9% | [10] -83.9% | [11] -76.7% | [12] 0.148% | [13] -81.6% | [14] -9.32% | [15] -18.7% | [16] -5.75% | [17] -44.9% | [18] -95.2% | [19] -90.4%
inactive: [9] 12.1%
